# According to PubChem BioAssay AID1851 (National Center for Advancing Translational Sciences (NCATS), 2009):
# The campaign covered roughly 16,000 compounds. About 5,800 (36%) were called active. Not shown: some 23% with an inconclusive outcome. The call rests on the fitted dose curve; in most records, active means well fitted curve in the direction sought with a large enough effect; inconclusive means small, poorly fitted or top-dose-only effect, or effect the other way; inactive means no such curve, though single readings can be large or run the other way. This is one part of the list.
# Target: Cytochrome P450 2C19 (Homo sapiens) (UniProt P33261)
# Experiment: Cytochrome panel assay with activity outcomes
# Details: recombinant CYP, pro-luciferin dealkylation, luminescence, p450-cyp2c19; series mostly up to 57.1 µM; activity, negative = inhibition: at the top concentration
# On the % scale 0 is the no-effect control and ±100 the full control effect.
# Cytochrome P450 2C19 (Homo sapiens), sequence (P33261 whole entry, looked up): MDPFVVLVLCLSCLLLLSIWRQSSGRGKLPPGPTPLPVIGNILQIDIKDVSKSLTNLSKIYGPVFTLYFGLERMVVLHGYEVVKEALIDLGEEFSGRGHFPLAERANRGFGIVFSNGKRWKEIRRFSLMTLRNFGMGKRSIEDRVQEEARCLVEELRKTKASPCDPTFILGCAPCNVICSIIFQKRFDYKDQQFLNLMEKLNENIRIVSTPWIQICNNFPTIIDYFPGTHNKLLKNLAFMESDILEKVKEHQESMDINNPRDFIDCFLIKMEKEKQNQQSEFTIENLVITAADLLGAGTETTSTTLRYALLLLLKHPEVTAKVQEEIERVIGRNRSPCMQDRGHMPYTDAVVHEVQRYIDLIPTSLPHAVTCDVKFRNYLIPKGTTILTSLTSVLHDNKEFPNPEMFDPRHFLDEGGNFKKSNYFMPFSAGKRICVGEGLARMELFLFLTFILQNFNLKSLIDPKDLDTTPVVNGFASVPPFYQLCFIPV
SMILES,AC50,"activity, negative = inhibition"
Cc1ccc(C)c(S(=O)(=O)N2CCC(c3nc4c(nnn4Cc4ccc(F)cc4)c(=O)[nH]3)CC2)c1,4.47 µM (active),
COC(=O)[C@@H]1CC[C@H](C)[C@@H](c2ccc(C)cc2)N1C(=O)c1ccc(/C=N\O[C@@H]2O[C@H](COC(C)=O)[C@H](OC(C)=O)[C@H](OC(C)=O)[C@H]2OC(C)=O)cc1,,-28.1% [at 11.4 µM] (inactive)
CC(C)OC(=O)c1nnn(-c2nonc2N)c1CSc1ccccn1,0.251 µM (active),
CC(=O)NCCNc1ccnc(-c2ccccc2C)n1,,-6.01% (inactive)
O=C(c1ccc(Cl)cc1)N1CCCC(c2ccccc2)=N1,4.47 µM (active),
Cc1cc(CNC(=O)[C@@H]2C[C@H]2[C@@H](NP(=O)(c2ccccc2)c2ccccc2)c2ccccc2)nn1C,,23.2% (inactive)
CCCCOc1ccc(CNn2c(C)nc3ccccc3c2=O)cc1,0.112 µM (active),
CO[C@@H](NC(N)=O)C(=O)O,,20.6% [at 11.4 µM] (inactive)
COCCCNC(=O)/C=C/c1ccc(Cl)cc1,,-22.8% (inactive)
CC(=O)N1CCC[C@@]2(CCN(c3ccccc3)C2)C1,,31.6% (inactive)
CN(Cc1ccco1)c1ccnc(-c2cccnc2)n1,6.31 µM (active),
O=c1c2ccc(Cl)cc2nc(-c2cccc(C(F)(F)F)c2)n1O,14.1 µM (active),
COc1cccc(/C=N/NC(=O)C(=O)NCc2cccnc2)c1,,-29.3% (inactive)
COc1ccccc1CCn1c(=O)c(-c2cc(F)cc(F)c2)nc2cncnc21,1.58 µM (active),
CCC(=O)Nc1ccc(C(=O)CSc2nnc(-c3ccc(O)cc3)n2CC2CCCO2)cc1OC (centres undefined),,-29.4% (inactive)
O=C(O)[C@H]([C@H]1NCCS1)N1Cc2ccccc2C1,,-31.8% [at 11.4 µM] (inactive)
COCC(=O)N1CCC2(CCCN(c3ccncc3)C2)CC1,,-23.3% (inactive)
Cc1cc(C)n2nc(SCc3cc(=O)oc4ccc5ccccc5c34)nc2n1,8.91 µM (active),
CCCC(=O)Nc1ccc(C(=O)NNC(=S)NC(=O)c2cccs2)cc1,,-22.5% (inactive)
Cc1nc2ncnn2c(C)c1CCC(=O)NCc1ccccc1,,-23.7% (inactive)
COc1cc(C=O)ccc1OCCOCCOc1ccccc1Cl,1.26 µM (active),
N#Cc1ccc(CN2CC[C@@]3(CCCN(C(=O)c4cc(C(F)(F)F)cc(C(F)(F)F)c4)C3)C2)cc1,,-26.1% (inactive)
N#Cc1cccc(-c2nc(Nc3ccccc3)c3ccccc3n2)c1,,15.4% (inactive)
CN(N=O)C(=O)N[C@H]1[C@@H](O)[C@H](O)[C@H](CO)O[C@@H]1O,,16.7% [at 25.6 µM] (inactive)

SMILES,AC50,"activity, negative = inhibition"
Cc1ccc2nc(NC(=O)CSCC(=O)OCC(=O)c3ccc(Br)cc3)sc2c1,8.91 µM (active),
COc1ccc(Nc2ncnc3sc(-c4ccccc4)cc23)cc1,3.16 µM (active),
CC(C)OC(=O)/C(=C\C=C\c1ccccc1)NC(=O)c1ccccc1,,-28.8% (inactive)
CCCCOC(=O)CSc1nnc(-c2cc(OC)c(OC)c(OC)c2)o1,15.8 µM (active),
Cc1[nH]c2ccccc2c1CCNC(=O)c1ccc2c(c1[N+](=O)[O-])C(=O)c1ccccc1C2=O,1.26 µM (active),
O=C1SC(c2ccccc2)=C/C1=C\N1CCCCC1,2 µM (active),
COCCN(CCOC)S(=O)(=O)c1ccc(C(=O)Nc2nc(C)c(C(C)=O)s2)cc1,,-35.5% (inactive)
COc1ccc(/C=C(/C(=O)Nc2ccccc2C(=O)NC(C)C)c2ccccc2)cc1,15.8 µM (active),
O=C(CSc1nnc(-c2ccco2)n1-c1ccccc1)NCc1ccco1,8.91 µM (active),
CCCn1c(-c2ccccc2)nc2c(=O)n(C)c(=O)[nH]c21,,-28.4% (inactive)
O=C(Nc1ccccc1C(=O)Nc1ccc2c(c1)OCO2)c1ccco1,3.16 µM (active),
Oc1ccc(Cn2c(-c3ccc(O)cc3)nc3ccccc32)cc1,,87.1% [at 11.4 µM] (inactive)
Cc1ccccc1-c1ccc2ncnc(NC3CC3)c2c1,1.26 µM (active),
COc1ccccc1CN1CCCC2(CCNCC2)C1,,-24.4% (inactive)
CO[C@]1(NC(=O)Cc2cccs2)C(=O)N2C(C(=O)O)=C(COC(N)=O)CS[C@H]21,,0.361% [at 25.6 µM] (inactive)
O=C(O)C1(C(=O)O)CCN(S(=O)(=O)c2ccccc2)CC1,,16.2% [at 11.4 µM] (inactive)
NC(=NCc1ccc(Cl)c(Cl)c1)NC(=O)c1nc(Cl)c(N)nc1N,,-23% (inactive)
COC(=O)C(Cc1ccc(OC(=O)c2ccc(C(F)(F)F)cc2)cc1)N1Cc2ccccc2C1=O (centres undefined),14.1 µM (active),
C=CC[C@H](N)C(=O)O,,16.6% (inactive)
Cc1cc(N=Cc2c(CO)cnc(C)c2O)c(N=Cc2c(CO)cnc(C)c2O)cc1C.[Zn],,-22.1% [at 11.4 µM] (inactive)
c1ccc(Nc2nc(-c3ccc4c(c3)OCO4)nc3ccccc23)cc1,3.16 µM (active),
Cc1ccc(C)c(NC(=O)NCc2ccc(Cl)cc2)c1,1.58 µM (active),
CC(Cc1ccccc1)C(=O)NCc1ccccn1 (centres undefined),,-18.2% (inactive)
N[C@@H](Cn1cc(F)c(=O)[nH]c1=O)C(=O)O,,-26.3% (inactive)

SMILES,AC50,"activity, negative = inhibition"
O=C(NCCCCc1ccccc1)C1CC(c2ccccc2[N+](=O)[O-])=NO1 (centres undefined),7.08 µM (active),
COc1ccc(Cl)cc1N=Nc1ncc[nH]1,,14.7% (inactive)
CC1CSc2nc3sc4c(c3c(=O)n21)CCCC4 (centres undefined),15.8 µM (active),
COC(=O)[C@H](CCSC)NC(=O)C/C=C\[C@@H](C)[C@@H](CO)OC,,-1.07% [at 11.4 µM] (inactive)
Cc1cc2c(c(=O)o1)[C@@H](O)[C@H]1O[C@@H]1C2=O,,-1.32% [at 11.4 µM] (inactive)
CCOC(=O)Cc1csc(NC(=O)c2ccc(S(=O)(=O)N3CCCCC3)cc2)n1,14.1 µM (active),
Cc1ccc(S(=O)(=O)N(CC(=O)N/N=C/c2ccc(F)cc2)c2cccc3cccnc23)cc1,1.12 µM (active),
O=C(Nc1cccc(NC(=O)c2ccccc2[N+](=O)[O-])n1)c1ccccc1[N+](=O)[O-],8.91 µM (active),
CN(C)Cc1ccc(O)c(CN(C)C)n1,,-0.0983% [at 11.4 µM] (inactive)
CC1(C)CCC(NC(=O)[C@H](N)CCC(=O)O)CC1,,12.9% (inactive)
CC(=O)NNC(=O)CCC(=O)Nc1ccccc1,,11.8% (inactive)
COCOc1ccc(Br)cc1C(=O)[C@H]1O[C@H]1c1cccc(OC)c1,0.0631 µM (active),
CN(C)c1ncc2nc(-c3ccc(F)cc3)c(=O)n(CCC#N)c2n1,,-22.4% (inactive)
COC(=O)[C@H](Cc1ccccc1)NC(=O)[C@@H](C)CO,1.26 µM (active),
CCO/C(C)=N/n1c2nc3ccccc3nc2c2c(=O)n(CC(C)C)c(C)nc21,,-24.5% (inactive)
C/C(=C(/CCO)SSC[C@@H]1CCCO1)N(C=O)Cc1cnc(C)nc1N,,-29% [at 25.6 µM] (inactive)
CN(/C=C/C(=O)C(F)(F)F)Cc1ccccc1,8.91 µM (active),
O=C(N/N=C/c1ccc([N+](=O)[O-])s1)c1ccccc1Br,28.2 µM (active),
Cc1noc(C)c1C(=O)N1CCC[C@@]2(CCN(C(=O)Nc3ccccc3)C2)C1,,-2.9% (inactive)
CNc1nc(-c2ccoc2)nc2ccccc12,,-19.4% (inactive)
CCn1c(SCC(=O)c2ccc(OC)cc2)nnc1C1CC1,11.2 µM (active),
FC(F)(F)c1ccccc1-c1ccc2ncnc(NCc3cccnc3)c2c1,0.00794 µM (active),
Cn1c(=O)[nH]c2ncn(C)c2c1=O,,-8.51% (inactive)
CCOC(=O)c1cnn(-c2ccc(C(C)C)cc2)c1NC(=O)C1CCC1,10 µM (active),

SMILES,AC50,"activity, negative = inhibition"
CCCC[C@@H]1CN2[C@H](c3ccc(Br)cc3)[C@H](C)CC[C@H]2C(=O)O1,3.98 µM (active),
C=CCSC1=Nc2sccc2C2=NC(=O)CN12,7.94 µM (active),
Cc1[nH]nc(-c2ccc(O)cc2O)c1-c1ccc(Cl)cc1,0.282 µM (active),
COc1ccc(CNc2ccnc(-c3cccc(NS(C)(=O)=O)c3)n2)c(OC)c1,15.8 µM (active),
CCOC(=O)c1c(-c2ccc(OC)cc2)csc1NC(=O)CCN1C(=O)c2ccccc2C1=O,5.62 µM (active),
O=C(CSc1nc(-c2ccccc2)cs1)N1CCc2ccccc21,2 µM (active),
CC(C)(C=O)Cc1cc(C(C)(C)C)c(O)c(C(C)(C)C)c1,,-36% (inactive)
COc1ccc(NC(=O)c2ccc3c(=O)n(Cc4ccco4)c(=S)[nH]c3c2)c(OC)c1,4.47 µM (active),
Nc1ccc(S(=O)(=O)Nc2ncccn2)cc1,,25.6% [at 25.6 µM] (inactive)
O=C(NC(=S)Nc1nc(-c2ccc(Br)cc2)cs1)c1cccnc1,10 µM (active),
O=c1[nH]c2ccccc2n1CCCN1CCN(C(c2ccccc2)c2ccccc2)CC1,,-46.5% (inactive)
COC(=O)C1CC1C(NC(=O)[C@H]1CCCCN1)c1ccccc1 (some centres undefined),,-41% (inactive)
O=C1NC(=O)C(c2ccccc2[N+](=O)[O-])=C1Nc1ccc(O)c(Cl)c1,,1.11% (inactive)
Cc1cccc(C)c1NC(=O)CCN1C(=O)C2C3CCC(C3)C2C1=O (centres undefined),,9.83% (inactive)
COc1ccc(C(=O)NCCCN2CCOCC2)cc1OC,,-12.1% (inactive)
COc1ccc(OC[C@@H](CO)OC)cc1,,28.9% [at 11.4 µM] (inactive)
CC(=O)Nc1ccc(NC(=O)CSc2nnc(-c3ccccc3)n2Cc2ccc3c(c2)OCO3)cc1,3.55 µM (active),
O=C(NCc1ccccc1)c1ccc(Cl)cc1[N+](=O)[O-],11.2 µM (active),
CCN1C(=O)/C(=C2\SC(N3CCCCC3)=NC2=O)c2ccccc21,14.1 µM (active),
C[C@@H]1CC[C@H]2C(=O)O[C@H](CN=[N+]=[N-])CN2[C@@H]1c1ccc(Br)cc1,0.398 µM (active),
CCN(CC)S(=O)(=O)c1ccc2c(c1)nc(SCC(=O)N1CCOCC1)n2-c1ccccc1OC,,-25.7% (inactive)
Cn1c(=O)c(-c2ccc(Cl)cc2)nc2cncnc21,,-17.1% (inactive)
